Compound activity: PubChem, Broad Institute
Hits are enriched below; roughly 2.3% of the tested compounds scored in any of these assays.
C diff HTS: C. difficile growth inhibition | Clostridium difficile clinical isolate growth, OD600, 24 h; active compounds read low | growth activity, negative = inhibition, % at 16 µg/mL (by protocol) | actives 0.25% (n = 86,000);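 active = mean growth activity at or below -80% and every replicate also at or below -80%; inconclusive = mean at or below -80% but some replicate above -80%; inactive = mean growth activity above -80%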
Pf Dd2 inh: blocks growth of Plasmodium falciparum Dd2 parasites; P. falciparum Dd2 growth, SYBR Green, 72 h; active compounds read low; AID 1159554; actives 2.3% (n = 94,000); activity change, % at 10 µM; in the data active = activity change below about -80%; inconclusive = no clear call, values can overlap the other calls
Large screens that a line does not name were inactive.

C[C@@H]1CN([C@H](C)CO)C(=O)c2cccc(NC(=O)C3CC3)c2O[C@H]1CN(C)C(=O)Nc1ccc(C(F)(F)F)cc1	none
CNC[C@@H]1Oc2ccc(NC(=O)NC(C)C)cc2C(=O)N([C@@H](C)CO)C[C@H]1C	none
C[C@@H]1CCCCO[C@H](CN(C)CC2CCCCC2)[C@H](C)CN([C@@H](C)CO)C(=O)c2cc(NC(=O)Nc3ccc(C(F)(F)F)cc3)ccc2O1	C diff HTS -102.7, Pf Dd2 inh -87.2
COc1cccc(CN2CCC3(CC2)CN(C(=O)Nc2ccc(F)cc2)[C@H](CO)c2c3c3ccc(OC)cc3n2C)c1	none
O=C(C[C@@H]1C=C[C@H](NC(=O)C2CCOCC2)[C@@H](CO)O1)NCc1ccccc1Cl	none
O=C(C[C@H]1CC[C@H](NC(=O)c2ccccc2)[C@@H](CO)O1)NCc1ccncn1	none
COc1cc(CN2CC3(CN(S(=O)(=O)c4cccs4)C3)c3c(n(C)c4cc(OC)ccc34)[C@@H]2CO)cc(OC)c1	C diff HTS -87
CC(C)(O)C#Cc1ccc([C@H]2[C@@H](CO)N3CCCCN(C(=O)c4ccc(F)cc4)C[C@H]23)cc1	none
Cc1ccc(-c2cnc3c(c2)C(=O)N([C@H](C)CO)C[C@H](C)[C@@H](CN(C)C(=O)c2cccnc2)O3)cc1	none
C(=C\c1ccc(C2[C@@H]3CN(Cc4cccnc4)C[C@H]2N3)cc1)/c1ccccc1 (some centres not stated)	Pf Dd2 inh -90
C[C@H](CO)N1C[C@H](C)[C@@H](CN(C)C(=O)C2CCCCC2)OCCCC[C@H](C)Oc2ccc(NC(=O)c3ccccc3)cc2C1=O	none
C[C@H](CO)N1C[C@H](C)[C@@H](CN(C)C(=O)Nc2ccc(F)cc2)OCc2ccccc2-c2c(n(C)c3ccccc23)C1=O	Pf Dd2 inh -92
C[C@@H]1CN([C@@H](C)CO)C(=O)c2c(c3ccccc3n2C)-c2ccccc2CO[C@@H]1CN(C)C(=O)CCN(C)C	none
C[C@@H]1CCCCO[C@@H](CN(C)S(=O)(=O)c2ccc(Cl)cc2)[C@H](C)CN([C@H](C)CO)C(=O)c2cc(NC(=O)Nc3ccc(F)cc3)ccc2O1	Pf Dd2 inh -81.1
Cc1cccc(S(=O)(=O)N2CCCCN3[C@H](CO)[C@@H](c4ccc(-c5ccccc5)cc4)[C@@H]3C2)c1	none
CO[C@@H]1CN(C)C(=O)c2ccc(NC(C)=O)cc2OC[C@@H](C)N(CCC(F)(F)F)C[C@@H]1C	none
C[C@@H]1CCCCO[C@H](CN(C)C(=O)NC2CCCCC2)[C@@H](C)CN([C@@H](C)CO)C(=O)c2cc(NC(=O)Nc3ccc(C(F)(F)F)cc3)ccc2O1	Pf Dd2 inh -83
COc1cccc(C#Cc2ccc([C@@H]3[C@H]4CN(C(=O)c5ccccc5)CC(=O)N4[C@H]3CO)cc2)c1	none
C[C@@H]1CCCCO[C@@H](CN(C)S(=O)(=O)c2ccc(Cl)cc2)[C@@H](C)CN([C@@H](C)CO)C(=O)c2cc(NC(=O)C3CCCCC3)ccc2O1	Pf Dd2 inh -81
CC(C)NC(=O)N(C)C[C@H]1OCCCC[C@H](C)Oc2ccc(N(C)C)cc2C(=O)N([C@H](C)CO)C[C@@H]1C	none
C[C@@H]1CN([C@H](C)CO)C(=O)c2cc(C#Cc3ccccc3F)cnc2O[C@H]1CN(C)C(=O)c1ccc2c(c1)OCO2	Pf Dd2 inh -86
COc1ccc(CN(C)C[C@H]2OCCCC[C@@H](C)Oc3ccc(NC(=O)Nc4cccc5ccccc45)cc3C(=O)N([C@@H](C)CO)C[C@@H]2C)cc1	Pf Dd2 inh -89.5
Cc1ccc(S(=O)(=O)Nc2ccc3c(c2)C(=O)N([C@@H](C)CO)C[C@@H](C)[C@@H](CN(C)C(=O)c2ccncc2)OCCCC[C@H](C)O3)cc1	none
C[C@H]1CN([C@@H](C)CO)C(=O)c2cccc(NC(=O)c3nc4ccccc4s3)c2O[C@@H]1CN(C)Cc1ccc(C(F)(F)F)cc1	none (no result: C diff HTS)
CCS(=O)(=O)N[C@@H]1C=C[C@H](CC(=O)NCc2ccccn2)O[C@@H]1CO	none
O=C(Nc1ccccc1F)N1CCCCN2[C@H](CO)[C@H](c3ccc(C#Cc4ccccc4)cc3)[C@@H]2C1	Pf Dd2 inh -89.0
C[C@@H]1CN([C@@H](C)CO)C(=O)c2cc(NC(=O)Nc3cccc4ccccc34)ccc2O[C@@H](C)CCCCO[C@@H]1CN(C)C	Pf Dd2 inh -86.6
C[C@H](CO)N1C[C@H](C)[C@H](CN(C)C(=O)Nc2cccc3ccccc23)Oc2ncc(-c3cccc(C(F)(F)F)c3)cc2C1=O	none (no result: C diff HTS)
CN(C)C(=O)c1ccc(-c2ccc([C@@H]3[C@H]4CN(C(=O)C5CCCC5)CCCCN4[C@H]3CO)cc2)cc1	none
C[C@@H]1CN([C@H](C)CO)C(=O)c2cccc(NC(=O)c3nc4ccccc4s3)c2O[C@@H]1CN(C)Cc1ccc(C(=O)O)cc1	none
COc1cccc(C#Cc2ccc([C@H]3[C@@H](CO)N4C(=O)CN(C(=O)c5ccccc5)C[C@H]34)cc2)c1	Pf Dd2 inh -89
C[C@@H]1CCCCO[C@H](CN(C)CC2CCCCC2)[C@@H](C)CN([C@H](C)CO)C(=O)c2cc(NC(=O)Nc3cccc4ccccc34)ccc2O1	none
C[C@H]1CN([C@@H](C)CO)C(=O)c2cccc(NS(C)(=O)=O)c2O[C@@H]1CN(C)Cc1ccc(-c2ccccc2)cc1	Pf Dd2 inh -84
Cc1ccc(S(=O)(=O)N(C)C[C@@H]2OCCCC[C@H](C)Oc3ccc(NC(=O)C4CCCCC4)cc3C(=O)N([C@H](C)CO)C[C@@H]2C)cc1	none
CN(C)C(=O)C[C@@H]1C[C@@H]2c3cc(NC(=O)Cc4ccncc4)ccc3O[C@@H]2[C@H](CO)O1	none
O=C(Nc1ccccc1)N1CCCCN2[C@H](C1)[C@@H](c1ccc(C#Cc3ccccc3)cc1)[C@@H]2CO	none
O=S(=O)(N[C@@H]1CC[C@H](CCn2cc(C3CC3)nn2)O[C@H]1CO)c1ccc(Cl)cc1	none
C[C@@H]1CN([C@H](C)CO)C(=O)c2cc(NC(=O)CCCCCC(=O)Nc3ccccc3N)ccc2O[C@@H]1CN(C)Cc1ccc(Cl)c(Cl)c1	none (no result: C diff HTS)
COc1ccc2c3c([nH]c2c1)[C@H](CO)N(CC1CC1)CC31CN(C(=O)c2ccccc2)C1	Pf Dd2 inh -83
COc1ccc(C#Cc2ccc3c(c2)O[C@H](CN(C)S(=O)(=O)c2ccccc2F)[C@@H](C)CN([C@H](C)CO)S3(=O)=O)cc1	Pf Dd2 inh -87
O=C(C[C@H]1CC[C@H]2[C@@H](COC[C@H](O)CN2C(=O)Nc2ccc(C(F)(F)F)cc2)O1)NCCc1ccncc1	none
C[C@H]1CCCCO[C@H](CN(C)S(=O)(=O)c2ccc(Cl)cc2)[C@@H](C)CN([C@@H](C)CO)C(=O)c2cc(NC(=O)C3CCCCC3)ccc2O1	Pf Dd2 inh -85
C[C@@H]1CN([C@@H](C)CO)S(=O)(=O)c2ccc(C#Cc3ccccc3)cc2O[C@H]1CN(C)S(=O)(=O)c1cn(C)cn1	none
